This is part of a sample that, as a whole, favours compounds with a hit. Of some 83,000 tested, about 20% had one in any assay.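 Single-concentration screen, 48 h exposure, 96-well plates. Endpoint: percent growth. Below 10 = active.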 Active and inactive are the calls of the source.
System: MDA-MB-435 melanoma
Experiment: NCI-60 one-dose screen, 48 h (100 = growth as untreated, 0 = no growth, -100 = all killed)
Settings: 10 µM unless noted

Structure (SMILES) | growth
COc1cc(-c2nn(-c3ccc(C(=O)O)cc3)cc2C(=O)O)ccc1O | -5.36% (active)
COc1cccc(/C=N/NC(=O)c2ccccc2Nc2ccnc(C(F)(F)F)c2)c1O | 31.9% (inactive)
COc1cc(C(=O)Oc2ccccc2OC(=O)c2cc(OC)c(OC)c(OC)c2)cc(OC)c1OC | 103% (inactive)
CN1CCN(CCCOc2cccc3nc(Nc4cc(Cl)cc(Cl)c4)ccc23)CC1 | -46.5% (active)
COc1cccc(/C=C2\SC(=Nc3ccc(NC(C)=O)cc3)NC2=O)c1OC | 52.1% (inactive)
Cc1cc(N2CCN(c3ccnc4cc(Cl)ccc34)CC2)nc(NC2CCCCC2)n1 | -6.47% (active)
O=C(/C=C/C=C/c1ccc2c(c1)OCO2)N/N=C\c1ccc(O)cc1O | 32.6% (inactive)
N#C/C(=C\c1ccc(-c2cc(C(F)(F)F)ccc2Cl)o1)c1nc(-c2ccco2)cs1 | 102% (inactive)
CCc1nc(N)nc(N)c1C#CC(C)c1cc(-c2ccnc(C)c2)c2oc(C)nc2c1 (stereo not drawn) | 19.4% (inactive)
O=C1Nc2c(ccc(Cl)c2Cl)/C1=C\c1cc(C(F)(F)F)cc(C(F)(F)F)c1 | -53.4% (active)
COc1ccc(S(=O)(=O)N2CC3(COC3)C2)cc1NC(=O)c1[nH]c(C)c2c1CCCCC2=O | 45.5% (inactive)

System: SW-620 colon
Experiment: as above
Settings: 10 µM unless noted

Structure (SMILES) | growth
Cc1cc(N2CCCC2)nc(NC2CCCC(Nc3ccnc4cc(Cl)ccc34)C2)n1 (stereo not drawn) | -58.3% (active)
CN(C)c1ccc(N=Nc2ccc(Br)cn2)c(O)c1 | 26.1% (inactive)
COc1ccc(-c2cc(NC(=O)Nc3ccc4ncsc4c3)no2)cc1 | 105% (inactive)
O=[N+]([O-])c1ccc2c(c1)Cc1cc(F)ccc1-2 | 96.3% (inactive)
COc1ccc2[nH]cc(-c3noc(C(=O)c4cn(C)c5ccc(F)cc45)n3)c2c1 | 95.1% (inactive)
CCOC(=O)c1csc(NC(=O)COc2cccc(/C=C3\CSc4ccccc4C3=O)c2)n1 | -65.5% (active)
O=C(N=Nc1c(O)[nH]c2ccc(Br)cc12)c1cc(-c2ccccc2)on1 | 103% (inactive)
CC1CCNC(C)C1 (stereo not drawn) | 100% (inactive)
CC(O)CN(CC(C)O)c1ccc2c(c1)Cc1cc([N+](=O)[O-])ccc1-2 (stereo not drawn) | 99% (inactive)
Nc1nc2ccc3[nH]ncc3c2c2c1CCCC2 | 1.68% (active)
N#CN1CC[C@H](C(=O)Nc2cc3cc(C(N)=O)ccc3cn2)C1 | 6.39% (active)
C=CC(=O)Nc1cccc(-c2nc(SC)nc(NCCN3CCOCC3)c2C#N)c1 | 108% (inactive)
CC(=O)OCCC/C(=C/c1cc2ccccc2c2ccccc12)[N+](=O)[O-] | -88.2% (active)
NC(CSC(c1ccccc1)(c1ccccc1)c1ccc(Cl)cc1)C(=O)O (stereo not drawn) | 19.2% (inactive)
Cc1ccccc1COc1ccc(-c2ccnn2-c2ccc(Cl)cc2)cc1 | 29.7% (inactive)
COc1ccc(-c2cc(=O)c3c(OC)c4ccoc4cc3o2)cc1 | 93.2% (inactive)
CSc1nc(Nc2cccc(NC(=O)CCl)c2)c(C#N)c(-c2cccc([N+](=O)[O-])c2)n1 | 7.84% (active)
CC(C)(C)c1cc(/C=N\NC(=O)/C=C/C=C/c2ccc3c(c2)OCO3)c(O)c(C(C)(C)C)c1 | 74.6% (inactive)
CCOc1cc2ncc(C#N)c(Nc3ccc(OCc4cccc(F)c4)c(Cl)c3)c2cc1NC(=O)CC1CCSS1 (stereo not drawn) | 90.4% (inactive)
COc1ccc(-c2cc(Nc3ccnc(N4CCOCC4)n3)on2)cc1 | 31.1% (inactive)
COC(=O)[C@]12CCC(C)(C)C[C@H]1[C@H]1C(=O)C[C@@H]3[C@@]4(C)c5c([nH]c6ccccc6c5=O)C(C)(C)[C@@H]4CC[C@@]3(C)[C@]1(C)CC2 | 71.2% (inactive)
CN(C)CCCNc1c2ccccc2nc2ccccc12 | 103% (inactive)
O=C1NC(=S)N[C@H]1CC(=O)n1cnc2ccccc21 | 97.2% (inactive)
Cc1ccc2oc(=O)cc(C3c4ccc([nH]4)C(c4cc(=O)oc5ccc(C)cc45)c4ccc([nH]4)C(c4cc(=O)oc5ccc(C)cc45)c4ccc([nH]4)C(c4cc(=O)oc5ccc(C)cc45)c4ccc3[nH]4)c2c1 (stereo not drawn) | -7.64% (active)
CSc1ccc(-c2n[nH]nc2-c2cc3ccccc3s2)cc1 | 23.7% (inactive)
COC(=O)c1ccc(NC(=O)c2ccc(-c3cccc([N+](=O)[O-])c3)o2)cc1 | 101% (inactive)
O=C(N=Nc1c(O)[nH]c2ccccc12)c1cc(-c2ccccc2)on1 | 97.8% (inactive)

Reference: PubChem BioAssay (NCI)
